From the supplement of paper PMC11001985

These targets were tested with C#CCNC(=O)CCSSCCC(=O)NCCc1ccc(C=O)c(C=O)c1 (assay: lysine labeling ratio R10:1 (500 µM / 50 µM probe), SILAC-ABPP in living cells; higher = lower intrinsic lysine reactivity toward the probe, active = 2 or less). Details: HeLa; probe concentrations 500 vs 50 µM.
How it was run: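 Each lysine carries an R value: the filtered median of MS1 peptide ratios of high probe to low probe, with the median then taken over forward and reverse replicates. These came from living SILAC light and heavy HeLa cells in PBS at room temperature labelled with an alkyne-tagged, disulfide-linked lysine probe at 500 µM or 50 µM, in forward and reverse swaps. The lysates were mixed, clicked to biotin-azide, trypsin-digested, captured on neutravidin, released by DTT, alkylated and run by LC-MS/MS on a TIMS-TOF Pro. The highest value allowed is 20.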

UniProt Q9UHN6, sequence (Q9UHN6 whole entry): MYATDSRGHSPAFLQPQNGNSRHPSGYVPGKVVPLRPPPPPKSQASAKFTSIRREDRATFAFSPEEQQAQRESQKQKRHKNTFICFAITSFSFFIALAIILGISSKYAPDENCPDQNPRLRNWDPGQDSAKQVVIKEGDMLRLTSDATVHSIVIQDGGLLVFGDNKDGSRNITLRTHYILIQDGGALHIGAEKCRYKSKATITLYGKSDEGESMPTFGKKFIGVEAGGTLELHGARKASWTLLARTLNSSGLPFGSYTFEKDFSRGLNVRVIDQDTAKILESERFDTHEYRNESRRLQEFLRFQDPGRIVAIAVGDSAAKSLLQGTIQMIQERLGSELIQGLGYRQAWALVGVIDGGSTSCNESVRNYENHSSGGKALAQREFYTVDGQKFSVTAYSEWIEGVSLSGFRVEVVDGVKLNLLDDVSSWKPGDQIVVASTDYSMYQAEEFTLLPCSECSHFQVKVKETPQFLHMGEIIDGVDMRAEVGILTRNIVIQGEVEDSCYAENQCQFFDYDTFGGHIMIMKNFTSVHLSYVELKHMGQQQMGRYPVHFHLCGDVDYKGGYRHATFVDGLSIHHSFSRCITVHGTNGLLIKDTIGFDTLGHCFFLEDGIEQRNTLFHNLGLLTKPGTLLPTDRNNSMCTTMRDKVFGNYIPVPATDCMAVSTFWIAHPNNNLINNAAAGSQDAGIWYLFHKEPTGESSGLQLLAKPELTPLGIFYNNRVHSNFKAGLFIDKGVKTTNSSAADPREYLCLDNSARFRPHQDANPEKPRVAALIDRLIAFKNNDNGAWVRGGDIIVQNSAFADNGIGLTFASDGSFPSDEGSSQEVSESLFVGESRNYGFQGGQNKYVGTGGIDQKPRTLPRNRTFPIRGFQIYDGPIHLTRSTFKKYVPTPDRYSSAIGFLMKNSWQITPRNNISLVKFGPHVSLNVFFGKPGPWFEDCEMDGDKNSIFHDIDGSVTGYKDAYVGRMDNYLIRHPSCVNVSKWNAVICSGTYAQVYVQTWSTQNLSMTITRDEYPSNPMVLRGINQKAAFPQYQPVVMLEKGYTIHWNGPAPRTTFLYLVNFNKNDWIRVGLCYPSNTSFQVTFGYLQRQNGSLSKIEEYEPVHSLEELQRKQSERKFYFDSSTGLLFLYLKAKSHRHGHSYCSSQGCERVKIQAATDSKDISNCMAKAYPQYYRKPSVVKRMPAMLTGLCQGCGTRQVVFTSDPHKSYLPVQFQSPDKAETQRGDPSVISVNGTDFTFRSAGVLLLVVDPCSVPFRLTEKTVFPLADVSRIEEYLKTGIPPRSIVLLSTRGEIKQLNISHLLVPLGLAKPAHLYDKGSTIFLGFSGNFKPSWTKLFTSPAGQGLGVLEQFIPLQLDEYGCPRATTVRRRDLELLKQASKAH
UniProt O75083, sequence (O75083 whole entry): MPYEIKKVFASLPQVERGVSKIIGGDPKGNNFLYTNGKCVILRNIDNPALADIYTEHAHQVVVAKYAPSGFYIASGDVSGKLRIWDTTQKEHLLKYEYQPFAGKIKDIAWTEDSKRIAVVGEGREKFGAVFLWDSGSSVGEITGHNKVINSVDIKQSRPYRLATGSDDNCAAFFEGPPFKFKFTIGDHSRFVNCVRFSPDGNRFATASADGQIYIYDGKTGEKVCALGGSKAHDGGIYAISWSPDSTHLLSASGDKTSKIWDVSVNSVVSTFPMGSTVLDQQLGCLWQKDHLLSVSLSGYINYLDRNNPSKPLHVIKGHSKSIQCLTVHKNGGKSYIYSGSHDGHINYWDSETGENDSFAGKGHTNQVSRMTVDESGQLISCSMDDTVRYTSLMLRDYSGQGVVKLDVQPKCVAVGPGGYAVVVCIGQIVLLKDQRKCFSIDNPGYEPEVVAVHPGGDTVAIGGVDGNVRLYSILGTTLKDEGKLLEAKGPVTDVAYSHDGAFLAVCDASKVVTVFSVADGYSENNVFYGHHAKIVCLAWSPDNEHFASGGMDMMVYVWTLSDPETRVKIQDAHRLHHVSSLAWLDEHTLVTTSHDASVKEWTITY
UniProt O15260, sequence (O15260 whole entry): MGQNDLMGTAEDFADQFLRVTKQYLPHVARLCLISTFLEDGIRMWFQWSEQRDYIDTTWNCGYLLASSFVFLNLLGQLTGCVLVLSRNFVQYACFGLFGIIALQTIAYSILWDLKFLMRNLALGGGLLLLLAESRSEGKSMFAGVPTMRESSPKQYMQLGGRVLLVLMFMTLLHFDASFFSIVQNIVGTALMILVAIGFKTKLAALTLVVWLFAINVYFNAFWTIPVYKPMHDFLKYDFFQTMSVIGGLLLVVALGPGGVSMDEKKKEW
UniProt P11717, sequence (P11717 whole entry): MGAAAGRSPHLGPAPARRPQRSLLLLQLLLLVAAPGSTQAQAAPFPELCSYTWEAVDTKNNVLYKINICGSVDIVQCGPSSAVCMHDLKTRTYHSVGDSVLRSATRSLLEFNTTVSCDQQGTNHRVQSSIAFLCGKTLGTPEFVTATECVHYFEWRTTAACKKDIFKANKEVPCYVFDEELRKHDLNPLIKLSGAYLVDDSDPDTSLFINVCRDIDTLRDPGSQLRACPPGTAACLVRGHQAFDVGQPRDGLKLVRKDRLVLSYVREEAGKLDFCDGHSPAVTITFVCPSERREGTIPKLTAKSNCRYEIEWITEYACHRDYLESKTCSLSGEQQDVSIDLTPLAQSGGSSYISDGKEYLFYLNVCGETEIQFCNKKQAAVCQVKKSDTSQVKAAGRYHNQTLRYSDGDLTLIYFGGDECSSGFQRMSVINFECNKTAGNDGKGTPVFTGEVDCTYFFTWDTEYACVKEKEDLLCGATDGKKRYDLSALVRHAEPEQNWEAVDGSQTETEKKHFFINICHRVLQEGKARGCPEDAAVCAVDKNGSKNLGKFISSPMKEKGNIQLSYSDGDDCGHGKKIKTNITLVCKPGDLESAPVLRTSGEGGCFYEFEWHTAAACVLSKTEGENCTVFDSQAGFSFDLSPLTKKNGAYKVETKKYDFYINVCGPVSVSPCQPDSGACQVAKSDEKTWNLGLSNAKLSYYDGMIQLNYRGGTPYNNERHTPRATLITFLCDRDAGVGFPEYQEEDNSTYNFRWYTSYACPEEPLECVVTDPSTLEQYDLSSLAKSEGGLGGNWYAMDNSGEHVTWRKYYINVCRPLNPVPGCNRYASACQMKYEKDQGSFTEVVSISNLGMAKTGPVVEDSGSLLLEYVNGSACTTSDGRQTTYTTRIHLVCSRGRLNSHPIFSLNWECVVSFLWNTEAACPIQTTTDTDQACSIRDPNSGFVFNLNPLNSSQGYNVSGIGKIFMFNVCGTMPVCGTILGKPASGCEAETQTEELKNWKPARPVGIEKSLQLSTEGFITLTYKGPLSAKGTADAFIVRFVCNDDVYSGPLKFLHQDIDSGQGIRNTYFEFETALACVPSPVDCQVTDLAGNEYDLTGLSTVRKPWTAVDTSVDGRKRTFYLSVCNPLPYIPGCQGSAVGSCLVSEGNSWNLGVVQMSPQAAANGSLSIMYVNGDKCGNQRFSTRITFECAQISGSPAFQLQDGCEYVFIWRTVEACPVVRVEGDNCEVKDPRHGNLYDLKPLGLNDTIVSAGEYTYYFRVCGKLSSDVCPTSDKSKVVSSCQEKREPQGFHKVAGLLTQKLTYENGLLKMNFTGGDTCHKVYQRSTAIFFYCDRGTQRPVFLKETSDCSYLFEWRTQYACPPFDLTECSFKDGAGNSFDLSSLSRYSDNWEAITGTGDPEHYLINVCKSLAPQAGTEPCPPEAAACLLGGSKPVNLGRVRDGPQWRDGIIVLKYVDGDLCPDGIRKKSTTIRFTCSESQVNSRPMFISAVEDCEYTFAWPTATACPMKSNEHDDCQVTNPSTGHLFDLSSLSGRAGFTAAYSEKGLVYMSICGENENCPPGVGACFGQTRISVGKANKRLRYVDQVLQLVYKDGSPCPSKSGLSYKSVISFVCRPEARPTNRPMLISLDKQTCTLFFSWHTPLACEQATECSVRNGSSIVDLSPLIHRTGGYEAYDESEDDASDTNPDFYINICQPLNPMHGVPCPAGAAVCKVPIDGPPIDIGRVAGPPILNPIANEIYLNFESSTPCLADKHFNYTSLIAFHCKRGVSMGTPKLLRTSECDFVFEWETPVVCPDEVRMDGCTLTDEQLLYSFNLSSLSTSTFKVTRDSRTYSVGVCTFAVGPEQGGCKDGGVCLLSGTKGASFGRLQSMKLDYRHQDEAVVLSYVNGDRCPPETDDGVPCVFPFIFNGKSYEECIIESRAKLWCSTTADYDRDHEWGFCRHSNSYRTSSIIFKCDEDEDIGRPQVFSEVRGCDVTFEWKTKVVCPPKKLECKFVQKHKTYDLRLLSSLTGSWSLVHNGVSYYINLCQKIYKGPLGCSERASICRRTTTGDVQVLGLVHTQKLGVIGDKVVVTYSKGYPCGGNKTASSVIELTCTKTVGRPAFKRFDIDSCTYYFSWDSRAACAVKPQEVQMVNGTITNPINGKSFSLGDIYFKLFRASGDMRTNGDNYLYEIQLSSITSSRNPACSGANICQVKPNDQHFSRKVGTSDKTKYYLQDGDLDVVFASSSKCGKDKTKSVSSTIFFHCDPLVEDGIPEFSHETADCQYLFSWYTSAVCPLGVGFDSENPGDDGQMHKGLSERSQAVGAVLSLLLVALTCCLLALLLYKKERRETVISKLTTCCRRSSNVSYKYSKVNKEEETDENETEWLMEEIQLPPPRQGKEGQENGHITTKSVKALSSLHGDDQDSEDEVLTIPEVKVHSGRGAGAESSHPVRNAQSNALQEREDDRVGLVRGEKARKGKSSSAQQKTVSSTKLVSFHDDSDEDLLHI
UniProt P62258, sequence (P62258 whole entry): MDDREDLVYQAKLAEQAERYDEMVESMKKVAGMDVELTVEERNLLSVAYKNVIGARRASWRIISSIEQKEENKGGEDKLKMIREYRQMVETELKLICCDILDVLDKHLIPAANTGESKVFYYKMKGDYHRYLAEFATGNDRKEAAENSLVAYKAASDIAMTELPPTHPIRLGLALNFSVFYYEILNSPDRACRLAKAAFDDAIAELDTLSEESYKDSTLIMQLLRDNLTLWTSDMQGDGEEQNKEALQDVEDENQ

| Target | lysine labeling ratio R10:1 |
| --- | --- |
| IGF2R (lysine site: K1862) (UniProt P11717) | 1.81 (active) |
| GNAI2 (lysine site: K313) (UniProt P04899) | 1.06 (active) |
| DSG2 (lysine site: K561) (UniProt Q14126) | 6.57 (inactive) |
| UniProt Q9UHN6 (lysine site: K887) | 1.21 (active) |
| UniProt Q14964 (lysine site: K63) | 2.17 (inactive) |
| DISP1 (lysine site: K908) (UniProt Q96F81) | 3.35 (inactive) |
| UniProt P04626 (lysine site: K200) | 6.23 (inactive) |
| ANP32B (lysine site: K68) (UniProt Q92688) | 1.78 (active) |
| UniProt Q15149 (lysine site: K2142) | 3.4 (inactive) |
| UniProt Q9UHN6 (lysine site: K1278) | 1.31 (active) |
| CSPG4 (lysine site: K1711) (UniProt Q6UVK1) | 0.655 (active) |
| CYR61 (lysine site: K378) (UniProt O00622) | 1.08 (active) |
| UniProt Q00341 (lysine site: K1066) | 6.11 (inactive) |
| UniProt P62258 (lysine site: K125) | 1.05 (active) |
| SPTAN1 (lysine site: K1838) (UniProt Q13813) | 0.73 (active) |
| MSN (lysine site: K400) (UniProt P26038) | 3.75 (inactive) |
| UniProt P22413 (lysine site: K503) | 1.89 (active) |
| UniProt O95490 (lysine site: K494) | 1.07 (active) |
| WDR1 (lysine site: K569) (UniProt O75083) | 5.89 (inactive) |
| UniProt P61978 (lysine site: K179) | 3.68 (inactive) |
| RBMX (lysine site: K217) (UniProt P38159) | 8.01 (inactive) |
| UniProt Q14574 (lysine site: K381) | 1.61 (active) |
| SURF4 (lysine site: K139) (UniProt O15260) | 3.69 (inactive) |
